Data: PubChem BioAssay (EPA / NIEHS)
Records with an inconclusive call do not appear. Some structures have more than one record in an assay (separate samples or runs), and their calls can disagree. The source made the active and inactive calls. How the source made its calls: active means hit-call score of the fitted dose curve at least 0.9, where 1 is the maximum; inconclusive means response in the unintended direction; inactive means score below 0.9.

Assay: CCTE_Simmons_MITO_viability: CellTiter-Glo Viability Assessment for CCTE's HepG2 Seahorse XF Respirometric Screening Assay [post-hoc], Simmons Lab (AID 2284007);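 on AC50: cells exposed to chemical for 90 min before the ATP read; actives lower ATP signal relative to DMSO baseline meaning reduced viability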
Method: CCTE_Simmons_MITO is cell-based, respirometric assay using HepG2 cells and a Seahorse XF Analyzer to measure oxygen consumption rates over four temporal phases spanning a total of 72 minutes: pre-injection (pre-treatment), basal (following test compound injection), maximal (following FCCP uncoupler injection), and inhibited (following rotenone/antimycin A injection)CCTE_Simmons_MITO_viability is one of 4 assay components measured from the CCTE_Simmons_MITO assay. It is designed to make measurements of ATP content, a form of viability reporter, as detected with bioluminescence signals by Luciferase-coupled ATP quantitation technology. Data from the assay component CCTE_Simmons_MITO_viability was analyzed at the endpoint, CCTE_Simmons_MITO_viability, in the positive analysis fitting direction relative to DMSO as the negative control and baseline of activity. Using a type of viability reporter, measures of ATP content for loss-of-signal activity can be used to understand the viability. To generalize the intended target to other relatable targets, this assay endpoint is annotated to the cell cycle intended target family, where the subfamily is cytotoxicity.
Test chemicals were administered as a titrated series of 7 concentrations from 125 nM up to 100 uM [final] for 90 minutes prior to single endpoint detection. Three biological replicates of technical singles were run for every chemical concentration tested. Dimethylsulfoxide [DMSO] was used as the vehicle control. Dichlone [DCNQ] was used as the positive control and was administered as a titrated series of 8 concentrations from 10 nM up to 100 uM [final].

| Structure (SMILES) | outcome | AC50 |
| --- | --- | --- |
| N#CC(CCc1ccc(Cl)cc1)(Cn1cncn1)c1ccccc1 (stereo unspecified) | inactive |  |
| CC(C)Oc1cc(-n2nc(C(C)(C)C)oc2=O)c(Cl)cc1Cl | inactive |  |
| CON(C)C(=O)Nc1ccc(Cl)c(Cl)c1 | inactive |  |
| CCc1nn(C)c(C(=O)NCc2ccc(C(C)(C)C)cc2)c1Cl |  | 0.217 µM (active) |
| N#Cc1nn(-c2c(Cl)cc(C(F)(F)F)cc2Cl)c(N)c1S(=O)C(F)(F)F (stereo unspecified) | inactive |  |
| OC(c1ccc(Cl)cc1)(c1cncnc1)c1ccccc1Cl (stereo unspecified) | inactive |  |
| CO/C=C(/C(=O)OC)c1ccccc1Oc1cc(Oc2ccccc2C#N)ncn1 | inactive |  |
| C=CCC1=C(C)C(OC(=O)C2C(C=C(C)C)C2(C)C)CC1=O (stereo unspecified) | inactive | 5.17 µM (active) |
| COc1nc(NC(C)C)nc(NC(C)C)n1 | inactive |  |
| N#Cc1cc(Br)c(O)c(Br)c1 |  | 10.8 µM (active) |
| CCCN(CCC)c1c([N+](=O)[O-])cc(S(N)(=O)=O)cc1[N+](=O)[O-] | inactive |  |
| CC1COC(Cn2cncn2)(c2ccc(Oc3ccc(Cl)cc3)cc2Cl)O1 (stereo unspecified) | inactive |  |
| CCCC1COC(Cn2cncn2)(c2ccc(Cl)cc2Cl)O1 (stereo unspecified) |  | 26.5 µM (active) |
| CC(C)(C)c1ccc(CSc2cnn(C(C)(C)C)c(=O)c2Cl)cc1 |  | 0.411 µM (active) |
| Cc1ccc(-c2c(Cl)nc(C#N)n2S(=O)(=O)N(C)C)cc1 | inactive |  |
| O=C(Nc1ccccc1)Nc1ccnc(Cl)c1 | inactive |  |
| COC(=O)N(OC)c1ccccc1COc1ccn(-c2ccc(Cl)cc2)n1 | inactive |  |
| COP(=S)(OC)Oc1nc(Cl)c(Cl)cc1Cl |  | 19.8 µM (active) |
| CCCCNC(=O)OCC#CI | inactive |  |
| C=CCC1=C(C)[C@@H](OC(=O)[C@@H]2[C@@H](C=C(C)C)C2(C)C)CC1=O | inactive |  |
